Records with an inconclusive call do not appear. Active and inactive are the calls of the source. Unless noted, calls follow the shape of the dose curve; as a rule, active = well fitted curve in the direction sought with a large enough effect; inconclusive = small, poorly fitted or top-dose-only effect, or another doubt; inactive = no such curve, though single readings can be large; an effect the other way counts as inactive or inconclusive.

Experiment [1] has as its target T1, Hexokinase-4 (Homo sapiens) + Glucokinase regulatory protein (Homo sapiens) (UniProt P35557+Q14397). Briefly: qHTS assay for inhibitors of recombinant human GCK-GKRP interaction: ADP-Glo assay (AID 743206). In a few lines:
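GST-GCK and FLAG-GKRP (15 nM each in the dispensed mix, with 2 uM S6P) react with 0.4 mM ATP and 5 mM glucose (final) in Hepes pH 7.6 for 60 min at room temperature. ADP is measured by ADP-Glo luminescence.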
(In general: Quantitative high-throughput screening tests each substance at several concentrations.)

Experiment [2] deals with T1, Hexokinase-4 (Homo sapiens) + Glucokinase regulatory protein (Homo sapiens). In words: qHTS assay for inhibitors of recombinant human GCK-GKRP interaction: HTRF assay (AID 743207). The method, boiled down:
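HTRF binding of 5 nM GST-GCK and 5 nM FLAG-GKRP with 2 uM S6P in pH 7.1 Hepes buffer (MgCl2, KCl, DTT, Tween 20, BSA). Anti-FLAG XL665 and anti-GST donor added, 60 min at room temperature; 665/615 nm read, normalized to with- and without-GCK controls.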

Experiment [3] can be described thus: Natriuretic polypeptide receptor (hNpr1) antagonism - Pilot counterscreen GloSensor control cell line (AID 1347045; calls by dose curve; also: series mostly up to about 38 µM). The method, boiled down:
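Luminescence was read before and 20 min after adding 50 uM SNP, which stimulates soluble guanylyl cyclase. The HEK293 cells expressing the GloSensor cGMP sensor had been preloaded with 2% reagent for 2 h and treated with compound.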
For orientation: The purpose of a counterscreen is to sort out artefacts and off-target activity.

A short description of experiment [4]: NS1 protein of Zika virus - qHTS assay to identify small molecule inhibitors in human HEK 293 cells (AID 1347053). Also: series mostly up to about 46 µM; nearly all actives have a fitted effect of over 55% in size. In a few lines:
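Inhibition of NS1 expression was scored in HEK 293 cells given compound 1 h ahead of MR766 virus (MOI = 0.5). Following 24 h at 37 C, two anti-NS1 antibodies generated a TR-FRET signal, scaled between uninfected and infected controls.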

The target of experiment [5] is T2, Tyrosine-protein phosphatase non-receptor type substrate 1 (Homo sapiens) + Leukocyte surface antigen CD47 (Homo sapiens) (UniProt P78324+Q08722). Briefly: CD47-SIRPalpha protein protein interaction - LANCE assay qHTS validation (AID 1347057; active = well fitted curve in the direction sought with a large enough effect in the signal ratio, with a control signal flat, not every such curve was filed as active; the % refers to the signal ratio; also: series mostly up to about 38 µM). The method, boiled down: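 First, His-tagged CD47 and Eu-labelled anti-His antibody met the compound for 30 min; next, site-specifically biotinylated SIRPalpha was added for 30 min; finally streptavidin-APC was added before reading the TR-FRET ratio.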
T2 sequence (P78324 whole entry, looked up): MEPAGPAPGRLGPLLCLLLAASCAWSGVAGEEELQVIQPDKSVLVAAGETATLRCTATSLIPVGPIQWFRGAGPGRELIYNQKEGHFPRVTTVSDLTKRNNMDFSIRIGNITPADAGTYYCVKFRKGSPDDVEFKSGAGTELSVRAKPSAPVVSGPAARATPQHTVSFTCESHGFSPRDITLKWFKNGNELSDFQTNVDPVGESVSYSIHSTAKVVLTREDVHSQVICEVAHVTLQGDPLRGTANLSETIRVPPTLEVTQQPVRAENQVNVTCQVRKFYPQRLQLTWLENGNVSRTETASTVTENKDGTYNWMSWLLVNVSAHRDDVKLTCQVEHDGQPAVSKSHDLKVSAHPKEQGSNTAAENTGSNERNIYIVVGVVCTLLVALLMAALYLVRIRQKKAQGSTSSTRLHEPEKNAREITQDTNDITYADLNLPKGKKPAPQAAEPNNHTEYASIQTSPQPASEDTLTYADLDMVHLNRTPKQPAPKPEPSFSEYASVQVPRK
T2 sequence (Q08722 whole entry, looked up): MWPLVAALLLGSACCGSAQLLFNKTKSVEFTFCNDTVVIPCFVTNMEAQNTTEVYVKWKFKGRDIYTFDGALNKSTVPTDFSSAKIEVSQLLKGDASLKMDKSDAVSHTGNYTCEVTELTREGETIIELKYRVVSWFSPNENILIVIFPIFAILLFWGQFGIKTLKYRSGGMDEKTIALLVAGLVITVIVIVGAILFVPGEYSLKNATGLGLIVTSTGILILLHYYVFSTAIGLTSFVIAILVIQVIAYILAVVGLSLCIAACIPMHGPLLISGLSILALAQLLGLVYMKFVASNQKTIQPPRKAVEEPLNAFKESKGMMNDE
On the technique in general: In TR-FRET formats the signal depends on donor and acceptor labels being close together.

Experiment [6] addresses T2, Tyrosine-protein phosphatase non-receptor type substrate 1 (Homo sapiens) + Leukocyte surface antigen CD47 (Homo sapiens). Briefly: CD47-SIRPalpha protein protein interaction - HTRF assay qHTS validation (AID 1347058; active = well fitted curve in the direction sought with a large enough effect in the signal ratio, not every such curve was filed as active; the % refers to the signal ratio;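 also: recombinant soluble extracellular CD47 with His tag and biotinylated SIRPalpha domains; series mostly up to about 38 µM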). The method, boiled down: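 TR-FRET read (Ch1/Ch2 ratio) of soluble extracellular CD47 and Avi-biotinylated SIRPalpha domains in PBS pH 7.4 with 0.05% IGEPAL; 7-point compound titration. Sequential 30 min room-temperature steps; non-biotinylated SIRPalpha as control inhibitor.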

Experiment [7] shares this target. In words: CD47-SIRPalpha protein protein interaction - Alpha assay qHTS validation (AID 1347059).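 Also: bead proximity luminescence from CD47 binding SIRPalpha after compound preincubation with SIRPalpha.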 In a few lines:
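Binding is measured by AlphaScreen proximity: Ni-NTA acceptor beads capture His-CD47, streptavidin donor beads capture biotin-SIRPalpha. Each of three additions (SIRPalpha with compound, CD47, beads) incubates 30 min at room temperature protected from light.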

Experiment [8] has as its target Parathyroid hormone/parathyroid hormone-related peptide receptor (Homo sapiens) (UniProt Q03431). In words: qHTS for PTHR1 Agonists: Optimization Screen against the NCGC LOPAC library (AID 1347079).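 Also: GloSensor cAMP luminescence in HEK-293 GP2 cells expressing human PTHR1 with IBMX.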 The method, boiled down: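 Agonist readout: GloSensor cAMP luminescence, read after 15 min at room temperature. HEK-293-derived GP2 line carries PTHR1; compounds tested as a titration for 1 hr at 37C in presence of IBMX. M-PTH (1-15) served as control.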

The test system of experiment [9] is Zika virus NS2B-NS3 protease. In words: Primary screen GU AMC qHTS for Zika virus inhibitors (AID 1347154). Also: nearly all actives have a fitted effect of over 70% in size. In a few lines: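 Fluorogenic AMC-substrate cleavage by noncovalent NS2B-NS3 protease complex (25 nM, pH 8.0 Tris buffer with Tween 20) followed for 15 minutes at room temperature (~20% conversion). Percent inhibition from ex340/em450 signal change, fitted by 4-parameter Hill equation.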

Experiment [10] in a line: qHTS to identify inhibitors of the type 1 interferon - major histocompatibility complex class I in skeletal muscle: primary screen against the NCATS LOPAC collection (AID 1347405).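 Also: lytic HiBiT luminescence reporting HLA-B protein level.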 In a few lines: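 Luminescence from HiBiT fused to endogenous HLA-B in CRISPR-engineered human myoblasts served as the read-out. Cells received 4.0 ng/ml IFN-beta plus compound (seven concentrations, 1:4.3 steps, highest 46 uM final) for 24 hrs before lytic detection.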

Experiment [11] is described as follows: qHTS for inhibitors of adenylyl cyclases using a fission yeast platform: a pilot screen against the NCATS LOPAC library (AID 1347410). In a few lines:
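S. pombe CHP2027 (AC9-GNAS-PDE4D2) carrying PKA-repressed fbp1-GFP, incubated 18 h at 30C in EMM with LOPAC compounds at up to 57 uM. GFP gain-of-signal read by laser scanning cytometry; DMSO negative control.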

In experiment [12] the target is Single-stranded DNA cytosine deaminase (Homo sapiens) (UniProt Q9GZX7). Briefly: Validation qHTS assay for inhibitors of Activation Induced Cytidine Deaminase (AID): AID signal (AID 1347429). In a few lines: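 Fluorescence at 540 nm excitation and 590 nm emission reports ssDNA cytosine deamination by AID, with UDG in the same well. Compound-treated reactions ran 4 hr at room temperature with DJC20/DJC23 substrate, followed by 30 min NaOH treatment.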
Single-stranded DNA cytosine deaminase (Homo sapiens), sequence (Q9GZX7 whole entry, looked up): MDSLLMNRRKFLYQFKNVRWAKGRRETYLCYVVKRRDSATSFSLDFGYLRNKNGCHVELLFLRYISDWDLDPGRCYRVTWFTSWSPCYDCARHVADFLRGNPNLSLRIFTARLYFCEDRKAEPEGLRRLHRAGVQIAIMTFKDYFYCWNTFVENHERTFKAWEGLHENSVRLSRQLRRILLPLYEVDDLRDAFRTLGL

A short description of experiment [13]: Primary qHTS for inhibitors of La Crosse Virus (LACV) - induced cell death in SH-SY5Y cells (AID 1508616).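 Also: top concentration of the series differs between compounds; higher means more rescue of cells from virus-induced death.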 The method, boiled down: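 Protection against LACV-induced cell death is scored in SH-SY5Y cells exposed to compounds and virus (0.01 MOI) for 6 days. Data normalized to virus-infected DMSO wells and virus-free DMSO wells.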
Experiment [14] concerns the target Calcium and integrin-binding protein 1 (Homo sapiens) (UniProt Q99828). Briefly: Validation qHTS for Identification of Calcium Integrin Binding protein 1 (CIB1) Competitor (AID 1508618). In a few lines: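 CIB1-GST (1 uM final) incubated 15 min at room temperature with compounds (up to 114 uM), then FITC-labelled alphaIIb peptide (100 nM) added. FP read (Ex 480/Em 540) after 15 min, pH 7.4 buffer containing 5 mM CaCl2.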

A short description of experiment [15]: Primary qHTS for small molecule stabilizers of the endoplasmic reticulum resident proteome: Secreted ER Calcium Modulated Protein (SERCaMP) assay (AID 1508630). In a few lines:
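GLuc-SERCaMP-expressing SH-SY5Y cells, pretreated 16 h with compound, are challenged with thapsigargin to empty ER calcium stores; after 4 h, coelenterazine is added directly to the medium and luminescence is imaged.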

Experiment [16] deals with N-terminal Xaa-Pro-Lys N-methyltransferase 1 (Homo sapiens) (UniProt Q9BV86). In words: Confirmatory qHTS for Inhibitors of N-terminal methyltransferase 1 (NTMT1): MTaseGlo Assay (AID 1645874). Also: potency is read from the fitted curve at half-maximal effect; nearly all actives have a fitted effect of over 65% in size. In a few lines:
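qHTS format: NTMT1 125 nM, SAM 100 uM, peptide SPKRIA 1 uM final; 15 min compound preincubation, 30 min reaction at room temperature. MTase-Glo luminescence.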

In experiment [17] the target is Metallo-beta-lactamase type 2 (Klebsiella pneumoniae) (UniProt C7C422). Briefly: qHTS to identify inhibitors of the New Delhi Metallo-beta-lactamase (NDM): assay validation screen against the NCATS LOPAC Collection (AID 1794843). Also: series mostly up to about 38 µM. The method, boiled down: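 Absorbance at 485 nm from nitrocefin turnover (50 uM solution added), read at plateau, gives the read-out. Compounds in DMSO were incubated first with 2 nM final NDM-1 in pH 7.0 HEPES buffer containing 1 uM ZnSO4 and 0.01% Tween20.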
Metallo-beta-lactamase type 2 (Klebsiella pneumoniae), sequence (C7C422 whole entry, looked up): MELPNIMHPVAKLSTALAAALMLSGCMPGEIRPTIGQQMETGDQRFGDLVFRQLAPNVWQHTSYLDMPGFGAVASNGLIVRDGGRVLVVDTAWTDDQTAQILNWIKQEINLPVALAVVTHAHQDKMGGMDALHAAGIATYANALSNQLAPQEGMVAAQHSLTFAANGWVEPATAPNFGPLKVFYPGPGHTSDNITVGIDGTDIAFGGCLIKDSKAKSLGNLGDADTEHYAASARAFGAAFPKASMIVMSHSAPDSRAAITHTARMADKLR

Experiment [18] has as its target Glutathione peroxidase 1 (Homo sapiens) (UniProt P07203). Briefly: Primary qHTS Assay for Inhibitors of Recombinant Selenoprotein Glutathione Peroxidase 1 (GPX1) (AID 1845191). Also: nearly all actives have a fitted effect of over 65% in size. The method, boiled down:
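10 nM GPX1 + cpd, 30 min RT; start w/ 1 mM GSH, 0.5 mM cumene hydroperoxide, 0.5 mM NADPH, 100 nM GR, 0.01% BSA; buffer 50 mM Tris-HCl pH 7.5, 2 mM EDTA, 150 mM NaCl; Fl 340/450, 0 & 15 min.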

The target of experiment [19] is Phospholipid hydroperoxide glutathione peroxidase GPX4 (Homo sapiens) (UniProt P36969). Briefly: Primary qHTS Assay for Inhibitors of Recombinant Selenoprotein Glutathione Peroxidase 4 (GPX4) (AID 1845192). Also: nearly all actives have a fitted effect of over 65% in size. Conditions: outcome: dose series up to 50 µM unless noted. The method, boiled down:
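NADPH consumption, followed by fluorescence at 340/450 nm between 0 and 15 min, reports GPX4 activity via coupled glutathione reductase (100 nM). Enzyme 200 nM was pre-exposed to compound 30 min; 0.5 mM cumene hydroperoxide and 1 mM GSH served as substrates.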

T1 sequence (P35557 whole entry, looked up): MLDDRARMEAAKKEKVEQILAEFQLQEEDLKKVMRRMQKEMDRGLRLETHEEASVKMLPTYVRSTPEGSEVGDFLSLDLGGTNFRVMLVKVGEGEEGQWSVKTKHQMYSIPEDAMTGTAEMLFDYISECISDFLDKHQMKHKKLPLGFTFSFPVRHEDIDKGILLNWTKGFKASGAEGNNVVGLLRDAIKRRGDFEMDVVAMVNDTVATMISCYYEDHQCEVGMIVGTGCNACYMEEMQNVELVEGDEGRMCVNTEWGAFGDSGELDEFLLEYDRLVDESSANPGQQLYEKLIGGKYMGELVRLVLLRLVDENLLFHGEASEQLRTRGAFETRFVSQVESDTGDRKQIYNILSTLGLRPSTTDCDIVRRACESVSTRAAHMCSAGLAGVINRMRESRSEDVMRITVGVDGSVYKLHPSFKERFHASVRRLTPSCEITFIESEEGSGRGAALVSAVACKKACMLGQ
T1 sequence (Q14397 whole entry, looked up): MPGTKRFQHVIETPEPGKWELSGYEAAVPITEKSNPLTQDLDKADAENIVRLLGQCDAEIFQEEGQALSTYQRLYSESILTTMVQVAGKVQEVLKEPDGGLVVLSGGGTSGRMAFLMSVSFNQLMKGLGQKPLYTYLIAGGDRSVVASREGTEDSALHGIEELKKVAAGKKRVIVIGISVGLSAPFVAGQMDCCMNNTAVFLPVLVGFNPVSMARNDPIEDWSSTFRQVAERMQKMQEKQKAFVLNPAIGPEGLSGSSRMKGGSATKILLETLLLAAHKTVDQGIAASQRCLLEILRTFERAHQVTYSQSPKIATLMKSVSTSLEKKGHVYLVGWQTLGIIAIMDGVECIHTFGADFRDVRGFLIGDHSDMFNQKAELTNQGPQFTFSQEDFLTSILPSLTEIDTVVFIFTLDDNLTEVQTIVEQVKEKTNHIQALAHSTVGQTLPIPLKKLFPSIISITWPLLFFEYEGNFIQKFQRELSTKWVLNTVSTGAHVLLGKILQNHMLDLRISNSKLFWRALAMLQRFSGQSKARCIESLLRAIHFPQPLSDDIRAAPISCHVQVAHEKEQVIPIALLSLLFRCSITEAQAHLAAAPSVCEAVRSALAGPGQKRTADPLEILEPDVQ
N-terminal Xaa-Pro-Lys N-methyltransferase 1 (Homo sapiens), sequence (Q9BV86 whole entry, looked up): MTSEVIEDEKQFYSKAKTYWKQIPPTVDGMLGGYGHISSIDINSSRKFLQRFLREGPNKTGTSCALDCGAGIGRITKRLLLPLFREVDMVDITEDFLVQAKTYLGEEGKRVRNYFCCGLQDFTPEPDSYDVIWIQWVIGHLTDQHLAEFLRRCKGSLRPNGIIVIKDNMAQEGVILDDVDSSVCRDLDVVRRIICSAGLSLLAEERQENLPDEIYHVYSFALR
Calcium and integrin-binding protein 1 (Homo sapiens), sequence (Q99828 whole entry, looked up): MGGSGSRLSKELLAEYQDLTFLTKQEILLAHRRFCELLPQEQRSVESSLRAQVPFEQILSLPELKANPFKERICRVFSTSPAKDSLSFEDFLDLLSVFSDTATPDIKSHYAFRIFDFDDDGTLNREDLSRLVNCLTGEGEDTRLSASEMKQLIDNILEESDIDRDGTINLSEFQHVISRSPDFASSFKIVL
Glutathione peroxidase 1 (Homo sapiens), sequence (P07203 whole entry, looked up): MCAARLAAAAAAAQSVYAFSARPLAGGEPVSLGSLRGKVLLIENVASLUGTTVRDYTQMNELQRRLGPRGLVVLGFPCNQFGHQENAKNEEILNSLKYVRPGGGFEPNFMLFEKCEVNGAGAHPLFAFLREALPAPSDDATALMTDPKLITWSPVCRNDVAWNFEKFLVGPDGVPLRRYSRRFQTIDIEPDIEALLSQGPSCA
Parathyroid hormone/parathyroid hormone-related peptide receptor (Homo sapiens), sequence (Q03431 whole entry, looked up): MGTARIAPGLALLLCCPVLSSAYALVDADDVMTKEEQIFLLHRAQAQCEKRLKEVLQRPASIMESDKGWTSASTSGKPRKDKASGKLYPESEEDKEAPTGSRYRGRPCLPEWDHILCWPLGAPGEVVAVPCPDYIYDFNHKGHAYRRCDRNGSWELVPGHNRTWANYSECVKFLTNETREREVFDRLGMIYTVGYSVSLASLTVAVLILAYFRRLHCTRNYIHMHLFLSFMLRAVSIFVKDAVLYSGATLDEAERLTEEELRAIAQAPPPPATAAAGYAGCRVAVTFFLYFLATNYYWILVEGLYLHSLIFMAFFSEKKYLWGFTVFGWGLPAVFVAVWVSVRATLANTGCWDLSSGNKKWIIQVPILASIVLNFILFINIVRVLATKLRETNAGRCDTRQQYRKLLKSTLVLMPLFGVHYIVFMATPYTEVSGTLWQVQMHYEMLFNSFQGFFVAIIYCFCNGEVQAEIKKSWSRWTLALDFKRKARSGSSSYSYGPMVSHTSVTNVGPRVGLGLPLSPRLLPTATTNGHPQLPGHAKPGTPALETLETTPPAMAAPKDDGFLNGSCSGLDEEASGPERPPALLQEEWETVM
Phospholipid hydroperoxide glutathione peroxidase GPX4 (Homo sapiens), sequence (P36969 whole entry, looked up): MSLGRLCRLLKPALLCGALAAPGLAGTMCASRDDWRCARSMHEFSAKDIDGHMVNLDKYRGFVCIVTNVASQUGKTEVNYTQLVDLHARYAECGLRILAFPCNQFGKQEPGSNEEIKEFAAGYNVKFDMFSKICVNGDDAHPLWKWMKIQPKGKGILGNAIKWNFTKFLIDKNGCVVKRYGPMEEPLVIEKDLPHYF

As to `Cc1cccc(/C=C/c2ccccc2)n1`, the result in experiment [1], in [2], in experiment [4], in [5], in [6] and in [8] was inactive. Further, the result in [11], in [13] and in experiment [14] was inactive. For the same compound, the Potency entry in experiment [3], in experiment [7], in experiment [9], in experiment [10], in experiment [12] and in experiment [15] was “inactive” in each case. Besides, the Potency result in experiment [17], in experiment [18] and in [19] was “inactive” each time. In addition, in experiment [16], the Potency was 27.4 µM (active).

The record behind these values is PubChem BioAssay (NCATS).
